hgDAF-12 ag: hgDAF-12 agonism, primary luciferase screen | HEK293 GAL4-hgDAF12 UAS-luciferase reporter, agonist luminescence; normalized to butyrate control | activation, % at 6.8 µM | hit rate 1.8% among 370,000;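 active = activation above a cutoff set at the mean of all screened compounds plus 3 SD, cut at about 10% in these data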;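 also: 0% = DMSO wells and 100% = sodium butyrate wells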
ssDAF-12 act: S. stercoralis DAF-12 activation, primary screen; HEK293 ssDAF-12/GRIP1 lit1-tk-luc reporter, luminescence; % of 3 µM dafachronic acid response; hit rate 1% among 370,000; activation, % at 6.8 µM; AID 652126;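 active = activation above the mean over all tested compounds plus 3 SD, cut at about 0.9% in these data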;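 also: 0% = DMSO-only wells and 100% = 3 µM delta7-dafachronic acid wells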
APP 5'UTR act: APP 5'UTR luciferase reporter activation; SH-SY5Y APP 5'UTR luciferase reporter, luminescence; zero percent = DMSO vehicle wells; activation, % at 2 µM; hit rate 1% among 190,000;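 active = activation above a set limit, based on mean plus 3 SD of controls, cut at about 140% in these data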
NF-kB expr up: NF-kB expression increase, human neuronal cells; NF-kB reporter expression; active compounds read high; fold change at 12.5 µM; hit rate 1.6% among 190,000; in the data active = fold change above about 3.3
hcDAF12 agonist: H. contortus DAF-12 activation, primary screen | HEK293 hcDAF-12 lit1-tk-luc reporter, luminescence; 0% DMSO, 100% Δ7-dafachronic acid | activation, % at 6.8 µM | hit rate 1.4% among 370,000 | AID 652067;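 active = activation above the mean of all tested compounds plus 3 SD, cut at about 5.5% in these data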;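 also: 100% = response to 3 µM Δ7-dafachronic acid high control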
Active calls of the source: *; nt = no result shown. Rows were chosen to be rich in hits. Some 3.4% of all compounds tested hit in one or more screens of this group.

SMILES	hgDAF-12 ag	ssDAF-12 act	APP 5'UTR act	NF-kB expr up	hcDAF12 agonist
CC(=O)N1CCC(=NNc2nc3ccccc3s2)CC1	7.0	0.6	107.8	2.1	6.5*
CC(=O)C1=C(C)NC(SCC(=O)c2ccc(F)cc2)=C(C#N)C1CC(C)C (stereo not drawn)	11.5*	-1.2	16.8	1.74	-1.0
Cn1cc(/C=C(\NC(=O)c2ccccc2)C(=O)NCCCN2CCOCC2)c2ccccc21	-0.5	1.3*	nt	nt	1.5
Cc1nc(NC(=O)c2cnccn2)ccc1Br	10.6*	0.2	nt	nt	2.7
Cc1ccnc(Nc2ccc(CCO)cc2)n1	11.4*	0.0	nt	nt	4.2
Cc1ccc2nc(SCc3nc4ccccc4c(=O)[nH]3)[nH]c2c1	11.4*	-0.6	48.7	0.84	4.1
O=C(OCc1nc2ccccc2s1)c1ccccc1O	6.2	0.0	26.1	2.23	3.3
Cc1cc(C)c(C(=O)CN2C(=O)NC3(CCC(C)CC3)C2=O)cc1C (stereo not drawn)	1.2	-1.8	1.6	1.51	0.3
COc1ccc(/[N+]([O-])=C/c2ccco2)cc1	10.5*	0.0	nt	nt	1.7
CN(C)CCSc1nnc2[nH]c3ccccc3c2n1	3.3	1.1*	-0.9	1.27	3.1
Cn1c2c(c(=O)n(C)c1=O)NC1(N2)C(=O)Nc2ccccc21 (stereo not drawn)	3.6	0.9*	nt	nt	5.1
O=C(CCc1nnc(Cc2cccc(C(F)(F)F)c2)o1)NC1CC1	0.2	-0.3	-8.3	1.2	-0.3
CCOC(=O)C1(Cc2ccccc2)CCN(Cc2ccnc3ccccc23)CC1	-4.8	-2.2	nt	nt	-4.5
CC(=O)OCCCN1C(=O)CCC12CCC(C)CC2 (stereo not drawn)	-2.0	-1.0	nt	nt	-1.7
CCC(C)(C)C(=O)Nc1nnc(CCc2ccccc2)s1	10.5*	0.8	nt	nt	5.3
COc1ccc(Cn2cc(COC(=O)N3CCOCC3)nn2)cc1	-4.1	-0.7	nt	nt	-0.9
CCOP(=O)(OCC)C(NC(=O)Nc1ccc(Cl)cc1)C(=O)N(CC)CC (stereo not drawn)	2.6	1.5*	6.2	0.94	0.1
CCOC(=O)[C@]12CCCCC/C=C\1N(CCc1ccc(Cl)cc1)C(=O)[C@H]2CC(=O)N1CCN(C(=O)C2CC2)CC1	-2.6	-1.1	nt	nt	-0.7
COC[C@@H]1CCCN1c1cccc2c1S(=O)(=O)N1CC[C@H](C1)O2	-3.2	-0.4	nt	nt	0.3
N/C(=N\OC(=O)c1ccccc1Br)c1ccc([N+](=O)[O-])cc1	3.6	-0.4	nt	nt	6.1*
CN1CCN(c2ccc(-c3csc(N4CCC(C(N)=O)CC4)n3)cc2)CC1	-4.9	-2.5	nt	nt	-4.2
O=C(Cn1cc(C(F)(F)F)ccc1=O)N1CCc2ccccc2C1	2.0	1.0*	nt	nt	-1.7
COC(=O)c1sc2nc(CSc3nc4ccc(C)cc4[nH]3)[nH]c(=O)c2c1C	-0.5	-0.7	-12.6	1.07	6.1*
O=C(NCCC1=CCCCC1)c1ccc(F)cc1	10.7*	-0.2	210.5*	1.09	4.7
CCCC1CCC2(CC1)CCC2OC(=S)Nc1ccc(N(C)C)cc1 (stereo not drawn)	-1.3	-0.4	nt	nt	-1.4
SMILES	hgDAF-12 ag	ssDAF-12 act	APP 5'UTR act	NF-kB expr up	hcDAF12 agonist
O=S1(=O)c2c(cccc2N2CCSCC2)Oc2ccccc2CN1Cc1cn(Cc2ccc(Cl)cc2)nn1	-4.1	-1.4	nt	nt	-2.4
O=C(COC(=O)c1c(F)cccc1Cl)NCC1CCCCC1	11.1*	-0.9	nt	nt	-0.1
N#C/C(=C/c1ccc(Br)s1)C(=O)NCCc1c[nH]c2ccccc12	-1.5	0.2	1.9	1.11	6.0*
Cc1ccc(C(=O)Nc2nc3ccccc3[nH]2)cc1	-3.6	-0.7	nt	nt	0.5
CC1CCCN(CCCNS(=O)(=O)c2cc3c(cc2Br)CCN3C(=O)C2CC2)C1 (stereo not drawn)	3.3	-0.3	nt	nt	-0.1
O=C(Nc1ccccn1)c1ccc2c(c1)OCCO2	12.6*	-0.3	128.5	4.24*	3.3
CC(C)c1ccc(/C=C/C(=O)NC2=NCCS2)cc1	nt	nt	221.5*	3.15	nt
Cc1ccc(C(=O)Nc2ccc(N3CCCC3)cc2)cc1	12.4*	-0.2	108.6	1.02	0.9
Cc1ccccc1NC(=O)COC(=O)/C=C/c1cn(-c2ccccc2)nc1-c1cccnc1	-0.4	1.1*	9.2	0.82	0.3
COc1cc(NC(=O)c2cc(C3CC3)on2)c(OC)cc1Cl	3.6	0.4	0.8	1.07	6.4*
CCn1c(SCC(=O)N2CCN(c3ccccc3)CC2)nc2c([nH]c3ccccc32)c1=O	3.5	1.2*	nt	nt	3.0
O=C(Nc1ccccc1)c1ccc(CSc2ccccn2)cc1	nt	nt	197.2*	3.27	nt
Cc1cc(C)cc(N=C2NC(=O)/C(=C/c3cccs3)S2)c1	-1.9	-1.6	13.5	1.01	-1.6
CCN(CC)c1ccc(C2C(C(=O)OC)=C(C)NC(C)=C2C(=O)OC)cc1	0.6	-2.1	-6.4	0.98	0.2
CCn1c(C)csc1=NC(=O)c1ccccc1	2.2	-0.8	19.8	1.34	1.0
Oc1cc(NCc2cccnc2)ccc1-c1nc2ccccc2o1	9.5	0.8	155.2*	2.45	3.4
Cc1ccc(N=C/C(C(=O)C(F)(F)F)=C(\O)c2cccs2)cc1	5.4	0.5	189.6*	2.69	6.5*
CC(=O)c1cc(-c2ccc3[nH]ccc3c2)c(=O)n2c1CCC2	-1.4	-1.7	nt	nt	1.3
COc1ccccc1C(=O)NNC(=O)c1cccc([N+](=O)[O-])c1	1.0	-1.6	31.2	1.6	1.8
COc1ccc(C(=O)N/C(=C\c2cn(C)c3ccccc23)C(=O)NCCCN2CCOCC2)cc1OC	2.2	-0.5	nt	nt	0.2
O=c1c2ccccc2nnn1COc1cccc2ccccc12	9.8	1.1*	49.3	2.13	0.0
COc1ccccc1CNC(=O)COC(=O)Cc1c[nH]c2ccccc12	3.0	0.2	nt	nt	2.7
COc1ccc2[nH]c(-c3cccc(F)c3)cc(=O)c2c1	-0.6	-0.2	-92.9	5.46*	2.5
COC(=O)Nc1ccc(C)c(NC(=O)OC)c1	0.1	-1.1	-1.9	1.14	6.4*
Cc1cccc(NC(=O)C2CCN(c3ncccn3)CC2)c1C	-0.2	-1.1	nt	nt	2.3
SMILES	hgDAF-12 ag	ssDAF-12 act	APP 5'UTR act	NF-kB expr up	hcDAF12 agonist
O=C(Nc1ccc2[nH]c(=O)[nH]c2c1)Nc1ccc(F)cc1F	-1.8	-1.7	-8.7	1.34	-1.9
O=C(Nc1nnc(SCc2ccccc2)s1)C1=COCCO1	4.0	-0.3	nt	nt	2.6
Cc1ccnc(NC(=O)Nc2ccc3c(c2)OCO3)c1	12.1*	-0.8	143.8*	4.87*	2.2
Cc1ccccc1NC(=O)c1ccc2ccccc2c1	6.0	-0.4	nt	nt	2.4
O[C@H](COc1ccccc1)CN1CCC(C(O)(c2ccccc2)c2ccccc2)CC1	2.5	-1.0	nt	nt	-1.5
Cc1cc(NC(=O)Nc2ccc3c(ccn3C)c2)sn1	11.4*	-0.8	nt	nt	0.9
Cc1ccc2c(c1)c1nc3ccccc3nc1n2C	5.0	1.9*	nt	nt	5.9*
O=C(NCCO)c1nc2ccccc2s1	1.2	1.0*	-12.5	0.95	4.0

From PubChem BioAssay
